Where “and” joins values, the source holds several entries; their conditions need not be identical. Identical values can stand only once. Inconclusive results are not listed. Calls of active or inactive are those of the source. How the source made its calls, unless noted: active means hit-call score of the fitted dose curve at least 0.9, where 1 is the maximum; inconclusive means response in the unintended direction; inactive means score below 0.9.

Experiment [1] in a line: Tanguay_ZF_120hpf_PIG_legacy: (Legacy) Oregon State University Tanguay Lab 120 Hour Post-fertilization zebrafish Assay for Pigmentation Malformation (AID 2283650). The essentials:
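Brightfield scoring of pigmentation malformation at 120 hpf, recorded as binary present/absent per larva. Exposure: dechorionated 5D wild-type embryos, one per well, static from 6 hpf at 28C, final DMSO 0.64% (vol/vol). Dead embryos not scored.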

A short description of experiment [2]: Tanguay_ZF_120hpf_CIRC_legacy: (Legacy) Oregon State University Tanguay Lab 120 Hour Post-fertilization zebrafish Assay for Circulatory Malformation (AID 2283651). The method, boiled down:
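Binary circulatory-malformation call at 120 hpf via brightfield imaging, relative to DMSO controls. Embryos (5D strain, chorion removed) received static, light-shielded exposure at 28C.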

A short description of experiment [3]: Tanguay_ZF_120hpf_TRUN_legacy: (Legacy) Oregon State University Tanguay Lab 120 Hour Post-fertilization zebrafish Assay for Truncated Body (AID 2283655). The essentials: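 Whole-embryo zebrafish screen: dechorionated 5D embryos, static exposure 6–120 hpf, 28C, sealed foil-covered plates, 0.64% DMSO. Binary truncation call; gain of signal versus DMSO baseline.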

The nature of experiment [4]: Tanguay_ZF_120hpf_NC_legacy: (Legacy) Oregon State University Tanguay Lab 120 Hour Post-fertilization zebrafish Assay for Notochord and Tail Malformation (AID 2283656). The essentials:
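Binary notochord-distortion calls, made by brightfield inspection, form the read-out; activity is fitted in the positive direction against DMSO. Exposure ran statically from 6 to 120 hpf at 28C with 0.64% DMSO.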

Experiment [5] can be described thus: Tanguay_ZF_120hpf_TR_legacy: (Legacy) Oregon State University Tanguay Lab 120 Hour Post-fertilization zebrafish Assay for Touch Response (AID 2283667). The essentials: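 Binary touch-response call at 120 hpf, analysed as gain of signal versus DMSO baseline. Wild-type 5D larvae, static exposure at 28C, 0.64% DMSO final; 5uM trimethyltin chloride as positive control.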

Experiment [6] can be described thus: CCTE_Padilla_ZF_144hpf_TERATOSCORE: (Legacy) CCTE's 144 Hour Post-fertilization zebrafish Assay Teratoscore, Padilla Lab (AID 2283679; active means hit-call score of the fitted dose curve at least 0.9, where 1 is the maximum; inactive means score below 0.9;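 on AC50: zebrafish embryos with chorions exposed by immersion from 6-8 hpf to 5 dpf with daily renewal; teratogenicity score from eye scoring of death hatching and malformations at 144 hpf; higher score means more developmental defects relative to DMSO baseline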). The method, boiled down: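 Larvae scored by eye at 144 hpf for death, hatching and malformations after a day in clean Hanks'. Before that, daily-renewed exposure at 80 uM (0.4% DMSO, 26C) from roughly 6-8 hpf through 5 dpf, 4 embryos per chemical.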

Experiment [7] in a line: CCTE_Simmons_CellTiterGLO_HEK293T: Viability Assessment in CCTE's Assays for Thyroperoxidase (TPO) Inhibition, Simmons Lab (AID 2283665).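 On AC50: cells exposed to compound for 24 h before readout; actives reduce ATP signal below DMSO vehicle meaning cytotoxicity.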 The essentials:
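ATP depletion measured in HEK293T cells after 24 h dosing (8 concentrations, 5 nM–87.5 uM final; DMSO 0.5%) using CellTiter-Glo luminescence; curves fit for loss of signal against DMSO baseline.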

Experiment [8] can be described thus: Tanguay_ZF_120hpf_SWIM_legacy: (Legacy) Oregon State University Tanguay Lab 120 Hour Post-fertilization zebrafish Assay for Swim Bladder Malformation (AID 2283654).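 Further: swim bladder malformation in each larva scored yes or no under brightfield.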 The method, boiled down: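 Tropical 5D embryos dechorionated at 4 hpf; 1 embryo/well from 6 hpf; static, sealed, dark exposure at 28C until 120 hpf; final DMSO 0.64%; 5uM trimethyltin chloride positive control; swim bladder defect recorded yes/no; dead embryos not scored.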

Read-out in experiment [9]: solute carrier (SLC22A6), SLC22A6 (gene 9356)
The experiment in a line: LTEA_HepaRG_SLC22A6: Life Technologies and Expression Analysis (LTEA) Assay for solute carrier (SLC22A6) using HepaRG (AID 2283653; active means hit-call score of the fitted dose curve at least 0.9, where 1 is the maximum; inactive means score below 0.9). To be noted: mRNA level, 48 h; actives raise or lower the signal. The essentials: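 HepaRG, human liver line; 48 h chemical exposure; 8-pt half-log series from 100 uM in 0.5% DMSO, duplicate wells. Readout: TaqMan qRT-PCR of SLC22A6 mRNA, housekeeping-normalised; bidirectional curve fit vs DMSO baseline.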

In the case of `c1ccc2c(c1)-c1cccc3cccc-2c13`, the call in experiment [1], in experiment [2], in experiment [3], in [4] and in [5] was inactive.
`CC(C)(C)OOC(=O)c1ccccc1`: the compound was called inactive in [1], in experiment [2] and in [3].
In the case of `O=Cc1ccco1`, the compound was called inactive in [1], in [2], in experiment [3], in experiment [4], in experiment [5] and in experiment [6].
Consider `CCOC(=O)[C@]1(c2ccccc2)Oc2ccccc2[C@@H]1N`, for which the outcome in [1], in [2] and in [5] was inactive. Besides, the figures for the AC50 in experiment [7] and in [6] were 36.6 µM (active) and 4.92 µM (active), respectively.
On to `Cc1cc(N=Nc2ccccc2C)ccc1N`, for which the result in experiment [1], in experiment [2] and in [4] was inactive. The AC50 in experiment [3] was 48.2 µM (active); in experiment [7], 18.9 µM (active); in experiment [5], 29.8 µM (active); in experiment [6], 7.92 µM (active).
`Cc1cccc(N)c1N`: the compound was called inactive in experiment [1], in experiment [2] and in [5]. The AC50 in experiment [7] was 4.54 µM (active); in [6] it was 57 µM (active).
Turning to `COP(=S)(OC)SCN1C(=O)c2ccccc2C1=O`, the compound was classed as inactive in experiment [1], in experiment [2] and in [5]. Besides, the AC50 in [7] was 43.8 µM (active); in experiment [6], 52.6 µM (active).
For `Clc1ccc(Cl)c(Cl)c1`, the compound was classed as inactive in experiment [1], in experiment [2], in [4], in [5] and in experiment [6].
Regarding `CCOc1cccc(C2(N3CCN(c4ccccc4)CC3)CCC(C)CC2)c1` (centres undefined), the compound was called inactive in experiment [1], in experiment [2], in experiment [3] and in experiment [5].
Consider `Oc1ccccc1Cl`, for which the outcome in experiment [1], in experiment [2], in experiment [3] and in experiment [7] was inactive.
`Clc1ccccc1Cl`: the call in experiment [1], in experiment [2], in [4] and in experiment [5] was inactive.
In the case of `CN(C)[C@@H]1C(=O)C(C(N)=O)=C(O)[C@@]2(O)C(=O)C3=C(O)c4c(O)cccc4[C@@](C)(O)[C@H]3C[C@@H]12`, the result in [1], in experiment [2], in experiment [4], in experiment [7] and in [5] was inactive.
As for `[O-][Cl+]O`, the compound was classed as inactive in [1], in experiment [2], in experiment [8], in [5] and in experiment [6].
As to `Oc1ccc2ccc3cccc4ccc1c2c34`, the AC50 in experiment [1] was 44 µM (active); in experiment [7], 10.8 µM (active); in [5], 44.1 µM (active); in experiment [6] it was 15.2 µM (active). The result in [2] was inactive.
As for `CCC[CH2][Sn]([Cl])([CH2]CCC)[CH2]CCC`, the result in [1], in [2], in experiment [3], in experiment [4] and in [5] was inactive. The AC50 in experiment [6] was 0.0309 µM (active).
Regarding `Nc1ccc([N+](=O)[O-])cc1`, the call in experiment [1], in [2], in experiment [3], in experiment [4] and in experiment [5] was inactive.
For `Cc1ccc(N)cc1`, the compound was called inactive in [1], in experiment [2], in experiment [4], in experiment [7] and in [5].
For `c1ccc(NNc2ccccc2)cc1`, the call in experiment [1], in experiment [2] and in [5] was inactive. The AC50 in experiment [7] is 19.1 µM (active).
For `ClC1=C(Cl)[C@]2(Cl)[C@H]3[C@H]([C@@H]4C=C[C@H]3C4)[C@@]1(Cl)C2(Cl)Cl`, the compound was classed as inactive in experiment [1], in experiment [2], in [4] and in experiment [5]. Further, the AC50 in experiment [6] is 976 nM (active) and 4.66 µM (active).
In the case of `CCCSC(=O)N(CCC)CCC`, the call in [1], in experiment [2], in experiment [3], in [4] and in experiment [5] was inactive.
Consider `O=[N+]([O-])c1ccc(Oc2ccc(Cl)cc2Cl)cc1`, for which the call in [5] was inactive. In addition, the AC50 in experiment [6] was 7.79 µM (active).
`CCCCOC(=O)c1ccccc1C(=O)OCc1ccccc1`: the call in [2], in [3], in [4] and in [5] was inactive. Also, the AC50 in experiment [7] is 8.68 µM (active); in experiment [6] it was 1.55 µM (active).
As to `N#CC(Br)(Br)C(N)=O`, the call in [2], in experiment [8], in experiment [7] and in experiment [5] was inactive.
In the case of `CC(C)(O)c1cnn2c(-c3ccc(F)c(-c4c(F)cccc4C#N)c3)cnc2n1`, the result in [1], in experiment [2] and in experiment [5] was inactive.
`COC(=O)c1ccccc1N`: the call in experiment [2], in experiment [3], in experiment [4], in experiment [7], in experiment [5] and in [6] was inactive.
As for `Cc1ccc(N=C=O)cc1N=C=O`, the outcome in [2], in [7] and in experiment [5] was inactive.
`CCC(C)c1ccc(O)cc1` (centres undefined): the outcome in [2], in experiment [3] and in [5] was inactive. In addition, the AC50 in experiment [7] is 43.8 µM (active); in experiment [6] it was 60.3 µM (active).
As for `CCN(CC)N=O`, the call in experiment [1], in [3] and in experiment [5] was inactive.
On to `Nc1ccc(N=Nc2ccccc2)cc1`, for which the compound was called inactive in experiment [2] and in experiment [5]. The AC50 in [7] was 40.2 µM (active); in [6] it was 33.9 µM (active).
Turning to `c1ccc2c(c1)oc1ccccc12`, the call in experiment [1], in [2] and in [5] was inactive.
Regarding `O=C(O)C1C2CCC(O2)C1C(=O)O` (centres undefined), the call in experiment [2] was inactive.
With `CO[C@@H]1[C@H](OC(=O)NC(=O)CCl)CC[C@]2(CO2)[C@H]1[C@@]1(C)O[C@@H]1CC=C(C)C`, the compound was classed as inactive in experiment [2], in experiment [9], in [8], in experiment [4], in experiment [7] and in experiment [5]. Further, the result in experiment [6] was inactive.
On to `O=C(N[C@H](c1ccccc1)[C@@H]1CN2CCC1CC2)c1c(Cl)ccc(C(F)(F)F)c1Cl`, for which the compound was classed as inactive in experiment [1]. Also, the AC50 in [5] is 0.968 µM (active); in experiment [6], 50.8 µM (active).
Turning to `O=P(OCCCl)(OCCCl)OCCCl`, the call in [1], in [8] and in experiment [3] was inactive.
In the case of `OCCCl`, the call in [1], in [2] and in experiment [5] was inactive.
Turning to `N#CC(Br)Br`, the compound was classed as inactive in experiment [2], in experiment [3], in experiment [5] and in experiment [6].
Turning to `Nc1ccc(Cc2ccc(N)cc2)cc1`, the outcome in [1], in experiment [8], in [7] and in experiment [5] was inactive.
On to `OCCCBr`, for which the call in [3], in experiment [5] and in [6] was inactive.
In the case of `Clc1ccc(C(c2ccc(Cl)cc2)C(Cl)Cl)cc1`, the result in experiment [2], in experiment [8], in [3], in experiment [4] and in experiment [5] was inactive. The AC50 in experiment [6] was 20.3 µM (active).
As for `CCCCCCCCCCCCCN1CC(C)OC(C)C1` (centres undefined), the compound was called inactive in experiment [1], in experiment [2] and in experiment [5]. Further, the half-maximal activity concentration (AC50) in experiment [6] was 90.1 µM (active).
Turning to `OCCOCCO`, the compound was classed as inactive in experiment [1], in experiment [8], in [5] and in experiment [6].
Regarding `CC(C)N(Cc1ccccc1)C(=O)C(C)(C)C`, the result in experiment [2], in [4] and in [5] was inactive.
Take `C[N+](C)(C)CC1CO1` (centres undefined): the compound was called inactive in [1], in [8] and in experiment [5].
Regarding `O=[N+]([O-])C(Br)(CO)CO`, the call in experiment [1], in experiment [9], in experiment [4] and in [5] was inactive.

For the origin of these results see PubChem BioAssay (EPA / NIEHS).
